High-throughput results from PubChem.
Only some compounds are listed: those with a hit (about 10% of all), similar ones and a draw of the others.
BAZ2B block: inhibitors of human BAZ2B bromodomain. Potency, µM (doses to about 114 µM), for the others: at the top dose activity change, negative = inhibition, usual class: inhibitors. Q9UIF8. AlphaScreen BAZ2B-H3K14Ac peptide displacement. AID 504333. hit rate 4.4% among 360,000; also: % is scaled to controls: 0 for no effect and ±100 for the full control effect; nearly all actives have a fitted effect of over 60% in size
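AlphaScreen displacement: compounds (up to 110uM) incubated 30 min at room temperature with a preformed 50 nM BAZ2B/50 nM biotinylated H3K14Ac peptide complex in PBS pH 7.4 with Tween-20. Donor and acceptor beads at 10 ug/mL final added, 20 min light-protected before reading.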
GLS inh: inhibitors of human glutaminase (GLS); GLS enzymatic activity, qHTS titration; AID 624170; hit rate 0.21% among 410,000; Potency, µM (doses to about 45.5 µM), inactives show top-dose activity change, negative = inhibition, actives largely listed as inhibitors; O94925; also: % is scaled to controls: 0 for no effect and ±100 for the full control effect
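hKGA in 45 mM KH2PO4 (pH 8.2), 0.02% Tween-20 with compound, then 1mM L-Glutamine (stock as added) plus glutamate oxidase/HRP/Amplex red coupling mix. Fluorescence read initially and after 30 min at RT; signal change reflects glutamate formation.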
JMJD2A Tudor inh: inhibitors of human JMJD2A Tudor domain. O75164. AID 504339. Potency, µM (series often up to 114 µM), for the others: top-dose activity change, negative = inhibition, most hits filed as inhibitors. hit rate 4.4% among 390,000. AlphaScreen JMJD2A-Tudor / H3K4me3 peptide binding; also: % is scaled to controls: 0 for no effect and ±100 for the full control effect; nearly all actives have a fitted effect of over 50% in size
G9a block: G9a (human) methyltransferase inhibition; hit rate 8.8% among 350,000; G9a H3K9 monomethylation, AlphaScreen, 2 h; Q96KQ7; Potency, µM (highest dose often 102 µM), for inactives: at the highest dose activity, negative = inhibition, most hits filed as inhibitors; also: % is scaled to controls: 0 for no effect and ±100 for the full control effect; nearly all actives have a fitted effect of over 75% in size
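Enzyme 20 nM + cpd, 15 min RT; add b-H3K9 pep 500 nM / SAM 20 uM; 2 h RT; anti-H3K9me1 Ab 0.5 ug/mL + SA donor / anti-rabbit acceptor beads 20 ug/mL each, 10 min; AlphaScreen read.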
HP1b chromo inh: HP1-beta chromodomain-methylated histone interaction inhibition; P83916; AlphaScreen HP1-beta / biotin-H3K9me3 peptide binding; Potency, µM (doses to about 114 µM), without a hit: at the highest dose activity change, negative = inhibition, most hits filed as inhibitors; hit rate 0.56% among 390,000; AID 540317; also: nearly all actives have a fitted effect of over 70% in size
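HP1-beta protein (50 nM final) preincubated 30 min at room temperature with biotinylated H3(1-18)K9me3 peptide (50 nM) in PBS pH 7.4, 0.01% Tween-20, then compound added for 30 min. AlphaScreen streptavidin donor/nickel chelate acceptor beads (10 ug/mL final), 30 min dark, luminescence read.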
* hit, by the source's call; ? = inconclusive; nt = no result shown; [ ] = another dose, or the depositor's remark. Calls follow the shape of the dose curve; as a rule, active = well fitted curve in the direction sought with a large enough effect; inconclusive = small, poorly fitted or top-dose-only effect, or another doubt; inactive = no such curve, though single readings can be large; an effect the other way counts as inactive or inconclusive. Potency is read from the fitted curve at half-maximal effect.

SMILES	BAZ2B block	GLS inh	JMJD2A Tudor inh	G9a block	HP1b chromo inh
CCC(=O)c1ccc(NC(C)=O)cc1O	-1%	0%	1%	6%	37%
Cc1nccn1CCOc1ccc(Cl)cc1	45µM*	3%	4.5µM*	8.9µM*	?
COC(=O)C1CCN(C(=O)COC(=O)c2ccc(OC)c(S(=O)(=O)N3CCCc4ccccc43)c2)CC1	5%	2%	-18%	79µM*	13%
C#CCOCCOCCOCCNc1nc(N2CCN(C(=O)C(Cc3cc4ccccc4[nH]3)n3cc(C(N)Cc4ccc(O)cc4)nn3)CC2)nc(N2CCN(C(=O)C(Cc3cc4ccccc4[nH]3)n3cc(C(N)Cc4ccc(O)cc4)nn3)CC2)n1 (stereo not given)	11µM*	-6%	8.9µM*	-28%[12.7 µM]	-36%
C=CC[C@@H](CC(=O)N[C@H](CO)Cc1ccccc1)C(=O)N[C@@H](COC(=O)[C@@H](CC=C)CC(=O)OC(C)(C)C)Cc1c[nH]c2ccccc12	nt	3%	-22%	nt	37%
O=C(CSc1nc2ncccc2[nH]1)c1cccc([N+](=O)[O-])c1	7%	13%	-27%	40µM*	9%
COC(=O)c1nc(Cl)c(Cl)c(N)c1Cl	-2%	-20%	1%	5%	43%
O=C(CSc1nc2ccccc2[nH]1)NCc1ccco1	nt	1%	-31%	-20%[59 µM]	-2%
COc1ccc(C2CC(c3ccc(OC)cc3OC(C)=O)=NN2C(=O)c2ccccc2)cc1 (stereo not given)	-32%	-3%	-28%	-10%	-17%
COc1ccc(CC(=O)OCN2C(=O)c3ccccc3C2=O)cc1	6%	-5%	11%	23%[59 µM]	48%
COc1ccc(CCC(=O)NCCc2ccc(OC)c(OC)c2)cc1	6%	-9%	-15%	-12%	2%
Cc1c(C)c(C)c(CN2CCSCC2)c(C)c1C	-11%	1%	1%	2%	38%
C#CCNC(=O)C1=C[C@@H](C2CC2)C[C@@H](OCCCCO)O1	-36%	9%	-23%	-41%[59 µM]	6%
Nc1ccc(S(=O)(=O)N2CCCN(S(=O)(=O)c3ccc4c(c3)OCCO4)CC2)cc1	nt	nt	89µM*	nt	nt
CCN(CC)S(=O)(=O)c1ccc(C(=O)Nc2nnc(-c3ccco3)o2)cc1	nt	3%	-21%	-33%	17%
CCOC(=O)/C(=N\Nc1ccc(OC)cc1)c1csc(Nc2ccccc2)n1	?	-1%	40µM*	-14%[12.7 µM]	-20%
CCCn1c(SCC(=O)/C(C#N)=C(\C)N)n[nH]c1=O	1%	-1%	-3%	-20%	18%
Nc1nc(-c2cc3c(cc2Cl)OCCO3)cs1	?	-5%	-23%	14µM*	5%
COc1ccc(C(O)(CCN2CCCCC2)C2CCCCC2)cc1 (stereo not given)	-1%	-1%	-13%	50µM*	28%
CCN(CC)c1ccc(NC(=O)CN2C(=O)CC(C)(C)S(=O)(=O)c3ccccc32)c(C)c1	-12%	29%	-27%	8.9µM*	49%
COc1ccc(N=Nc2nc(-c3ccccc3)c(-c3ccccc3)[nH]2)cc1	8.9µM*	20%	8.9µM*	16µM*	28µM*
O=C(NCc1ccc2c(c1)OCO2)C1CCCN1C(=O)Nc1ccc(Cl)cc1 (stereo not given)	11%	6%	1%	24%	-14%
CC(C)NC1=C(Cl)C(=O)c2ccccc2C1=O	25µM*	-3%	40µM*	20µM*	16µM*
O=C(CN1CCCC1)Nc1ccc2c(c1)CCC2	50µM*	-9%	3.2µM*	25µM*	-4%
CCn1cc(C(=O)NC(=S)Nc2cccc(O)c2)cn1	6%	40%	-3%	11µM*	3%
SMILES	BAZ2B block	GLS inh	JMJD2A Tudor inh	G9a block	HP1b chromo inh
CCOC(=O)c1cc2c(=O)n3ccccc3nc2n(CCOC)c1=NC(=O)c1ccncc1	3%	-18%	-17%	-4%[12.7 µM]	28%
C[C@H]1CN([C@@H](C)CO)S(=O)(=O)c2ccc(Br)cc2O[C@H]1CN(C)C(=O)Nc1ccccc1F	nt	2%	nt	nt	nt
CCOC(=O)c1ccc(NS(=O)(=O)c2c(C)n[nH]c2C)cc1	3%	0%	4%	1%[12.7 µM]	35%
O=c1nc2s/c(=C\c3ccc(-c4ccccc4[N+](=O)[O-])o3)c(=O)n2nc1-c1ccccc1	10µM*	-2%	3%	?	31%
COc1ccc(CN(C(=O)Nc2cccc(OC)c2)C2CCN(C(C)=O)CC2)cc1	8%	-11%	2%	-6%[59 µM]	22%
CCN1C(C(=O)c2ccccc2)=C(OC(=O)COc2ccc(OC)cc2)c2ccccc2S1(=O)=O	?	22%	?	11µM*	3%
Cc1nnc(-c2cccc(Br)c2)c2cn(-c3cccc(Br)c3)nc12	56µM*	-2%	?	?	23%
COc1cccc(Oc2nc(-c3ccccc3O)nc3ccccc23)c1	-1%	-2%	5%	42%	25%
N#CC1=C2SCN(C3CCCCC3)CN2C(=O)CC1c1ccc(Br)cc1 (stereo not given)	nt	13%	16µM*	2.8µM*	?
COc1cc(S(=O)(=O)N2CCOCC2)ccc1NC(=O)CN1c2cccc3cccc(c23)S1(=O)=O	2%	4%	-10%	18%[59 µM]	0%
CCCCCCCCNCCS(=O)(=O)NCc1ccccc1OC	nt	-5%	-12%	nt	69%
COc1ccc(CNC(=O)COC(=O)CCOc2ccc(C)cc2)cc1OC	3%	2%	-8%	12%[2.33 µM]	21%
Cc1ccc(-n2c(C)cc(/C=C3\SC(=O)NC3=O)c2C)cc1	-3%	-3%	-19%	13%	14%
CCn1cnc2cc(NCc3ccc(Cl)cc3)ccc21	?	?	?	50µM*	-22%
COc1ccc(-c2nc(C)ncc2N=Nc2ccccc2)cc1	11µM*	2%	45µM*	?	-80%
COc1ccc(C2=NN(C(=O)c3ccccc3)C(c3ccc(OC)c(OC)c3)C2)c(O)c1 (stereo not given)	-26%	?	-33%	71µM*	-7%
O=C(N=C1SC2CS(=O)(=O)CC2N1CCc1ccc(F)cc1)C1CCCCC1 (stereo not given)	-5%	0%	20%	8%	43%
O=C(O)CSc1nc2ccc(NC(=O)COc3ccc(Cl)cc3)cc2s1	71µM*	-14%	?	-42%[59 µM]	29%
CCCCc1sc(-c2c(C#N)c(N)nc3c2CCCCC3)cc1[N+](=O)[O-]	-27%	-8%	?	-23%[59 µM]	10%
CCN(CC)c1ccc(NC(=O)c2ccc3c(c2)c(C)c(C)n3C)cc1	11µM*	-7%	18µM*	3.2µM*	35µM*
COc1cc(-c2nnc(SCCOc3cc(C)cc(C)c3)o2)cc(OC)c1OC	-33%	-1%	-36%	-46%[59 µM]	50%
